Many of the other results were omitted from the sample, so hits are more common in it than they were.
NTMT1 inhibitor: blocks human N-terminal methyltransferase 1 activity; Potency, µM (titrated, usually from 114 µM), inactives show top-dose activity change, negative = inhibition, hits mostly inhibitors; Q9BV86; AID 1645870; NTMT1 MTase-Glo SAH luminescence, purified enzyme; hit rate 2.5% among 59,000;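 also: plate controls were DMSO vehicle for no effect and no enzyme for full effect; nearly all actives have a fitted effect of over 65% in size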
Target sequence (Q9BV86 whole entry, looked up): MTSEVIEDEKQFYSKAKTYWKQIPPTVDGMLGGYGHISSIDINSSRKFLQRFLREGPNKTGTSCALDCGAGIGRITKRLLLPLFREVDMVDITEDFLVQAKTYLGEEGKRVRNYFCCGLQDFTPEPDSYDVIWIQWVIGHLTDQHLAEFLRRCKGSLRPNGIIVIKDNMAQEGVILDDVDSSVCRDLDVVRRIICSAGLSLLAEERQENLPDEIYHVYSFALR
FH mod: Identification of activators of human fumarate hydratase by quantitative high-throughput screening. FH coupled MDH/diaphorase resazurin fluorescence, 15 min. AID 1347055, 2019. Potency, µM (doses to about 79.9 µM), for the others: top-dose activity change, negative = inhibition, actives largely listed as inhibitors. hit rate 0.22% among 54,000; also: % is scaled to controls: 0 for no effect and ±100 for the full control effect; the screen sought activators but most active calls are inhibition curves; nearly all actives have a fitted effect of over 45% in size
Target sequence (P07954 whole entry, looked up): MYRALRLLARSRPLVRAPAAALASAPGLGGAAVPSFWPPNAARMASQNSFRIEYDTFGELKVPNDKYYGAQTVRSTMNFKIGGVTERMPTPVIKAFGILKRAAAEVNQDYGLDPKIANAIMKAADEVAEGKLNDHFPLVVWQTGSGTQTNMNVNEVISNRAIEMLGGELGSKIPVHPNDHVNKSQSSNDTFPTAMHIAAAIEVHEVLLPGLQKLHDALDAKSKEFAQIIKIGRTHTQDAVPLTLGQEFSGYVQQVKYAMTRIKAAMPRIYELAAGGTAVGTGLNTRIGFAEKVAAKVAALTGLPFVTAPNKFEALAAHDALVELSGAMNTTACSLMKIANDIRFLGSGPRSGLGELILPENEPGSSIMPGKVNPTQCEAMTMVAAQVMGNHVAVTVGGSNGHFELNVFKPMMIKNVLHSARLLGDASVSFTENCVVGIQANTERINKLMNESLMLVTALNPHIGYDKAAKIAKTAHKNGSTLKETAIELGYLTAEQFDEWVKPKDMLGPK
GALC G270D act: enhancers of human galactocerebrosidase G270D mutant activity in cells; hit rate 0.1% among 45,000; 145M-Twi-hGALC-G270D cells (Twitcher mouse brain line with human GALC G270D), HMU-beta-Gal fluorescence, 48 h; AID 1159614; Potency, µM (series often up to 57.5 µM), most hits filed as activators; P54803; also: 0% is about no effect; nearly all actives have a fitted effect of over 65% in size
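Fluorescence readout: HMU-β-gal cleavage by mutant GALC (0.1 mM final, citrate/phosphate pH 5.2 with 1 mg/mL taurocholate), stopped with carbonate/bicarbonate plus Triton X-100. Cells: murine Twitcher 145M-Twi expressing human G270D GALC; qHTS for activators.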
Active calls of the source: *; i = inactive; ? = inconclusive; · = not tested or not shown; ! = not confirmed by another sample; [ ] = another dose, or the depositor's remark. Calls follow the shape of the dose curve; as a rule, active = well fitted curve in the direction sought with a large enough effect; inconclusive = small, poorly fitted or top-dose-only effect, or another doubt; inactive = no such curve, though single readings can be large; an effect the other way counts as inactive or inconclusive. Potency is read from the fitted curve at half-maximal effect.

SMILES	NTMT1 inhibitor	FH mod	GALC G270D act
O=[N+]([O-])c1ccc(Oc2ccc3c(c2)CCC(c2ccccc2)O3)nc1 (stereo unspecified)	-23.8%[57.5 µM]	-2.0%	·
CC(C)=CCC(O)/C(C)=C/CO[C@@H]1O[C@H](CO)[C@@H](O)[C@H](O)[C@H]1O (stereo partly specified)	2.8%[29.8 µM]	6.4%[53.3 µM]	·
CN(C)c1cnc2c(O)cccc2c1	3.1%	·	·
CCOC(=O)C1CCN(C(=O)c2ccc3c(c2)sc2nc(-c4ccc(C)cc4)cn23)CC1	1.2%	?	i
CCOC(=O)c1cc(S(=O)(=O)NCc2ccc(F)cc2)[nH]n1	?	-4.4%	i
Cc1nnc(-c2cnn(C)c2N)n1CCCn1ccnc1	-15.2%[57.5 µM]	·	·
COc1cccc(C(=O)Nc2nc3c(s2)CCCC3)c1	39.8µM*	-31.4%	i
COc1ccc(CNC(=O)CSc2ncc(S(=O)(=O)c3ccc(Br)cc3)c(=O)[nH]2)cc1	10.1%	-5.1%	i
C[C@H]1CCN2C[C@]34C[C@@]5(C(=O)Nc6c5ccc5c6OC=CC(C)(C)O5)C(C)(C)C3C[C@]12C(=O)N4C (stereo partly specified)	-5.1%[29.8 µM]	-2.2%[53.3 µM]	·
Nc1ccc(C(=O)O)c(O)c1	35.5%[57.5 µM]	-7.2%[53.3 µM]	i
CCCCNC(=O)CN1CCN(c2ncc(NC(=O)c3ccc(Cl)cc3)cc2C(=O)O)CC1	39.8µM*	-30.1%	i
CC(=O)c1ccc(NC(=O)CN2C(=O)c3cccnc3Sc3ccccc32)cc1	4.1%	-31.0%	i
Cc1ccc(C2CC(=O)Nc3cc4c(cc32)OCCO4)cc1 (stereo unspecified)	-9.9%	2.4%	i
N#Cc1cnc2c(Cl)cc(NCc3cn(CCN4CCCCCC4)nn3)cc2c1Nc1ccc(F)c(Cl)c1	10µM*	-11.2%	·
CN1CCN(c2nnc(NC(=O)Nc3ccc(Cl)c(Cl)c3)s2)CC1	14.3%	·	·
COc1ccc(S(=O)(=O)N2CCc3cccc(-c4ccncc4)c32)cc1	0.2%	·	·
CC1CCN(S(=O)(=O)c2cc(C(=O)NCc3ccc(N(C)C)cc3)n(C)c2)CC1	89.1µM*	-5.0%	i
Oc1ccccc1	-14.0%[57.5 µM]	-6.7%[53.3 µM]	i
CC(=O)Nc1sc2c(c1-c1nc3ccccc3s1)CNC2	79.4µM*!	-14.9%	·
CNc1oc(-c2ccc(Cl)c(Cl)c2)nc1C#N	1.3%	·	·
COc1cc2ncnc(Nc3ccc(F)c(Cl)c3)c2cc1OCCCN1CCOCC1	12.6µM*!	-1.5%	i
Cn1cc(-c2ccc3nnc(Sc4ccc5ncccc5c4)n3n2)cn1	-7.7%	-7.0%[53.3 µM]	·
Nc1ncnc2c1ncn2[C@H]1O[C@@H](C(=O)N2CCN(CC(=O)Nc3cccc4c3CNC4=O)CC2)[C@H](O)[C@@H]1O	-0.9%[57.5 µM]	-1.3%	·
Cc1c(-c2cnccn2)ssc1=S	3.16µM*	·	·
Fc1ccc(-c2ccc(CNc3nc(-c4ccccc4C(F)(F)F)nc4ccccc34)cc2)cc1	11.4%	·	·
SMILES	NTMT1 inhibitor	FH mod	GALC G270D act
CCOC(=O)c1nn(-c2ccc(OC)cc2)c(=O)c2c(N)scc12	12.6µM*	·	·
CC(C)(C)OC(=O)N1CCN(c2ccc(OCc3ccc(-c4ccc(C#N)cc4)o3)cc2)CC1	-23.7%	·	·
C/C(=C\C(=O)Nc1ccccc1C(=O)O)c1ccc2ccccc2c1	28.2µM*	-7.0%	·
O=C1OC2(c3ccccc31)c1cc(I)c(O)c(I)c1Oc1c2cc(I)c(O)c1I	1µM*	?	i
COc1ccc(C(=O)NCCc2sc(-c3ccc(F)cc3)nc2C)cc1OC	-1.1%	-1.2%	i
Cc1ccc(OCCn2c(CCNC(=O)/C=C/c3ccccc3Br)nc3ccccc32)cc1	-8.1%	·	·
C=C1CCN([C@H](C)[C@](O)(Cn2cncn2)c2ccc(F)cc2F)CC1	5.0%[57.5 µM]	0.2%	·
CC(C)(O)C1CC(=O)C2(C)C(CCC3(C)C(c4ccoc4)OC(=O)C4OC432)C12CCC(=O)OC2 (stereo unspecified)	11.6%[29.8 µM]	5.2%[53.3 µM]	·
COc1cc(C2c3c(-c4cc(C)ccc4O)n[nH]c3C(=O)N2Cc2ccco2)cc(OC)c1OC (stereo unspecified)	7.3%	22.4µM*	i
CC(=O)N[C@@H](CCCCN)C(=O)N(C)[C@@H](CC(C)C)C(=O)N[C@H](C(=O)N(C)[C@@H](Cc1ccccc1)C(=O)N[C@H](Cc1ccccc1)C(N)=O)C(C)C	-16.8%[6.45 µM]	3.2%[6.31 µM]	·
COc1ccc(CNC(=O)C2CCCN(c3nnc(C)c4c(C)n(-c5ccc(C)cc5)nc34)C2)cc1 (stereo unspecified)	79.4µM*	-28.1%	i
CCOc1ccc2nc(NC(=O)c3ccccc3)sc2c1	?	-0.3%	i
CC1(C)CC[C@]2(C(=O)O[C@@H]3O[C@H](CO)[C@@H](O)[C@H](O)[C@H]3O)CC[C@]3(C)C(=CCC4[C@@]5(C)C[C@@H](O)[C@H](O)[C@](C)(C(=O)O)C5CC[C@]43C)C2C1O (stereo partly specified)	15.2%[12.6 µM]	?	·
Cc1cc(SCc2sc(-c3ccc(C(F)(F)F)cc3)nc2C)ccc1OCC(=O)O	79.4µM*!	-5.1%[53.3 µM]	·
Cc1ccc2cc(-c3c(C)ccc(C(=O)c4c(-c5ccccc5)n(C)n(-c5ccccc5)c4=O)c3N)ccc2n1	?	-10.2%	·
O=C1NC(=O)/C(=C/c2ccc3c(c2)OCO3)S1	3.0%	31.6µM*	·
COc1c2ccoc2cc2oc(CO[C@@H]3O[C@H](CO)[C@@H](O)[C@H](O)[C@H]3O)cc(=O)c12	16.4%[29.8 µM]	-2.3%[53.3 µM]	·
Cc1cc(Br)ccc1NC(=O)CN1C(=O)c2cccnc2Sc2ccccc21	79.4µM*	4.4%	i
Cc1ccc(NS(=O)(=O)c2cccc(C(=O)Nc3nc(-c4ccccc4)cs3)c2)cc1	24.5%	·	·
CCN(C)S(=O)(=O)Nc1ccc(F)c(C(=O)c2c[nH]c3ncc(-c4cnc(C5CC5)nc4)cc23)c1F	1.4%	·	·
FC(F)(F)c1ccccc1-c1nc(NCc2ccc3c(c2)OCO3)c2ccccc2n1	4.2%	·	·
CC(C)(C)C(O)/C=C/c1ccc2c(c1)OCO2 (stereo unspecified)	-15.3%[57.5 µM]	-9.2%[53.3 µM]	i
O=C(O)c1ccccc1Nc1ccccc1	·	-25.2%[53.3 µM]	·
Nc1cc(C(F)(F)F)ccc1S	8.91µM*	-19.0%[53.3 µM]	i
CC(=O)OC[C@@]12[C@H](O)C[C@@H](C)[C@]3(C[C@@H](c4ccoc4)OC3=O)[C@H]1C[C@H](O)C[C@]21CO1	7.2%[29.8 µM]	-1.1%[53.3 µM]	·
SMILES	NTMT1 inhibitor	FH mod	GALC G270D act
CNc1oc(-c2cccc(-c3ccccc3)c2)nc1C#N	-9.8%[57.5 µM]	·	·
CNCCCOc1cc(F)c(-c2c(Cl)nc3ncnn3c2N[C@@H](C)C(F)(F)F)c(F)c1	28.2µM*	·	·
Cc1ccc(NC(=O)c2cc(S(=O)(=O)N3CCC(C)CC3)cn2C)cc1Cl	89.1µM*	-3.7%	?
CN(CC(=O)N(Cc1ccc(C2CCCCC2)cc1)c1ccc(C(=O)O)c(O)c1)S(=O)(=O)c1c(F)c(F)c(F)c(F)c1F	31.6µM*	-17.5%[53.3 µM]	·
Cn1nc(-c2ccc(C(F)(F)F)cc2)nc2c(=O)n(C)c(=O)nc1-2	-2.8%[57.5 µM]	3.98µM*	·
CC(=O)NC1C(OC2CCC3(C)C(CCC4(C)C3CC=C3C5CC(C)(C)CCC5(C(=O)O)C(O)CC34C)C2(C)C)OC(CO)C(O)C1O (stereo unspecified)	14.1%[12.6 µM]	4.9%[20.6 µM]	·
O=C(O)CNC(=O)c1nc(Cl)c2ccccc2c1O	10.4%	·	·
Cc1cc(NS(=O)(=O)c2ccc(NC(=O)Cc3ccc(C)c(C)c3)cc2)no1	8.4%[57.5 µM]	·	·
N#Cc1cnc2cnc(NCc3cccnc3)cc2c1Nc1ccc(F)c(Cl)c1	?	0.4%	·
O=C(Cn1nc2c(cc1=O)CCCC2)NCc1ccccc1	89.1µM*	0.8%	i
